Marburg entry inh: qHTS for inhibitors of binding or entry into cells for Marburg Virus | actives 1.8% (n = 300,000) | AID 540276, 2011 | Potency, µM (doses to about 37.8 µM), without a hit: at the highest dose activity change, negative = inhibition, most hits filed as inhibitors | Marburg virus pseudotyped entry inhibition, cell reporter; calls by dose curve; tested in HEK293 cells
FMDV inh: High Throughput Screening for Foot and Mouth Disease Virus Antivirals | FMDV antiviral cell-based qHTS | Potency, µM (top dose mostly 57.9 µM), for inactives: at the top dose activity change, negative = inhibition, hits mostly inhibitors | actives 1.2% (n = 410,000); calls by dose curve; tested in HEK293T cells; note: read-out not given here; nearly all actives have a fitted effect of over 45% in size
LASV entry inh: qHTS for Inhibitors of binding or entry into cells for Lassa Virus | Lassa virus pseudotype entry inhibition, cell reporter | Potency, µM (highest dose often 37.9 µM), for inactives: at the top dose activity change, negative = inhibition, actives largely listed as inhibitors | actives 1.2% (n = 300,000) | AID 540256, 2011; calls by dose curve; tested in HEK293 cells; note: nearly all actives have a fitted effect of over 50% in size
Sm TGR inh: qHTS Assay for the Inhibitors of Schistosoma Mansoni Peroxiredoxins; Potency, µM (doses to about 114 µM), for inactives: top-dose activity change, negative = inhibition, hits mostly inhibitors; Schistosoma mansoni thioredoxin glutathione reductase (TGR), Q962Y6; purified TGR, DTNB reduction, TNB absorbance 405 nm; actives 3% (n = 360,000); active = well fitted inhibition curve with a large enough effect; inconclusive = small, poorly fitted or top-dose-only effect; inactive = no such curve, though single readings can be large or run the other way; note: nearly all actives have a fitted effect of over 60% in size
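TGR 20 nM + NADPH 100 uM (dispensed conc.), cpd preinc 15 min RT; start with NADPH (500 uM addition) then DTNB (15 mM addition). Kinetic TNB absorbance, 405 nm filter. Four-parameter Hill fit across titration.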
Vaccinia Venus: qHTS for Stage-Specific Inhibitors of Vaccinia Orthopoxvirus: Venus Reporter Primary qHTS; actives 0.46% (n = 330,000); Potency, µM (titrated, usually from 36.5 µM), for inactives: top-dose activity change, negative = inhibition, actives largely listed as inhibitors; Vaccinia virus Venus reporter expression, fluorescence; AID 720580, 2013; calls by dose curve; tested in A549 cells; note: nearly all actives have a fitted effect of over 30% in size
VACV mCherry inh: qHTS for Stage-Specific Inhibitors of Vaccinia Orthopoxvirus: mCherry Reporter Primary qHTS | Vaccinia virus mCherry reporter infection, fluorescence | Potency, µM (titrated, usually from 36.5 µM), without a hit: top-dose activity change, negative = inhibition, usual class: inhibitors | actives 0.63% (n = 310,000); calls by dose curve; tested in A549 cells; note: nearly all actives have a fitted effect of over 35% in size
* marks the source's active call; other numbers are inactive results; i = inactive; ? = inconclusive; nt = no result shown; ! = not active in a repeat; [ ] = dose if it differs, or a comment. Sampled rows, rich in hits. Any-hit rate of the full collection: about 5.4%. % is set by controls: 0 for no effect and ±100 for the full control effect; potency is the fitted concentration of half-maximal effect.

SMILES	Marburg entry inh	FMDV inh	LASV entry inh	Sm TGR inh	Vaccinia Venus	VACV mCherry inh
CO[C@H]1[C@H](NC(=O)c2ccsc2)c2ccccc2C12CCN(Cc1c(O)ccc3ccccc13)CC2	nt	13%	nt	nt	4%	-11%
COc1cc(CN2CCC3(CCC(CNC(=O)c4cc(C)nn4C)O3)CC2)ccc1F (stereo unspecified)	nt	3%	nt	nt	-21%	i
Cc1cccc(-c2cccc(NC(=O)C3CCCN(C(=O)c4ocnc4C)C3)c2)c1 (stereo unspecified)	?	21%	3.5µM*	6%	?	-21%
CCCN(CCC)CCCNC(=O)c1sc2nc3n(c(=O)c2c1C)CCC3	nt	-16%	7%[46.1 µM]	-6%	-6%	-1%
COc1ccc(CN(C(=O)CSc2nnc(-c3c[nH]c4ccccc34)o2)c2ccc(F)cc2)cc1OC	?	?	7.1µM*	0%	10µM*	10µM*
CCN(CC)CCN(C(=O)c1ccco1)c1nc2ccc(F)cc2s1	nt	28%	0%[46.1 µM]	8%	-15%	-9%
CC(C)c1ccc(CN(C(=O)c2ccco2)C2CCS(=O)(=O)C2)cc1 (stereo unspecified)	18%[46.1 µM]	-19%	-19%	5%	-6%	-14%
O=S(=O)(Nc1ccc2nc(-c3ccc(Br)o3)[nH]c2c1)c1ccccc1	nt	nt	nt	28µM*	nt	nt
CCOC(=O)N1CCN([C@@H]2OC(=O)c3ccccc32)CC1	23%[46.1 µM]	nt	nt	nt	nt	nt
O=C1C=C(O)C[C@H](c2cccs2)C1	21%	nt	nt	nt	nt	nt
N[C@@H](Cc1cc(I)c(O)c(I)c1)C(=O)O	-2%	-19%	16%	-1%	-7%	-13%
CN(C)CCC(c1ccc(Br)cc1)c1ccccn1 (stereo unspecified)	11µM*!	11%	?	-21%	-12%	-12%
Cc1oc(-c2cc(F)ccc2F)nc1CN1CCN(c2ncnc3ccccc23)CC1	nt	16µM*	nt	3%	?	-26%
C[N+](C)(CCOc1ccccc1)Cc1ccccc1	nt	-29%	nt	nt	-16%	i
C=CC[n+]1c(-c2ccc(OC)c(OC)c2)csc1NNC(=O)Nc1ccccc1	?	nt	10µM*	-2%	?	?
Nc1c2c(nc3ccc(Br)cc13)N(C1CCCCC1)CC2	nt	nt	nt	-19%	nt	nt
COc1ccc(N(C)C(=O)c2cc3c(s2)-c2ccc(Cl)cc2S(=O)(=O)C3)c(OC)c1	nt	28µM*	nt	-6%	nt	nt
O=S(=O)(Nc1ccc(-c2ccc(N3CCCC3)nn2)cc1)c1ccc(Cl)cc1	nt	8%	-4%[46.1 µM]	7%	-10%	i
COc1ccccc1N1CCN(C(=O)C(Sc2ccccc2)c2ccccc2)CC1 (stereo unspecified)	6.3µM*	?	?	0%	?	nt
CC(C)(c1ccccc1)c1ccc(OCC(O)CN2CCCC2)cc1 (stereo unspecified)	2.8µM*	-1%	?	7%	?	-23%
Fc1ccc2[nH]c3c(N4CCN(c5ccccc5)CC4)ncnc3c2c1	?	?	?	2%	?	?
CCCC[C@H]1C(=O)O[C@H](C)[C@H](NC(=O)c2cccc(NC=O)c2OC)C(=O)O[C@@H](C)[C@@H]1OC(=O)CC(C)C	nt	0%	nt	nt	-9%	-14%
Cc1cc(NC(=O)c2ccc(F)cc2)no1	nt	65%	nt	-6%	nt	nt
CCCn1c2ccccc2c2cnn(CC(=O)NCCCN(Cc3ccccc3)C(C)C)c(=O)c21	nt	-26%	?	5%	-16%	-18%
CC(C)CCC(CCN1CCOCC1)c1ccc2c(c1)OCO2 (stereo unspecified)	12µM*	-26%	-22%	0%	nt	nt
SMILES	Marburg entry inh	FMDV inh	LASV entry inh	Sm TGR inh	Vaccinia Venus	VACV mCherry inh
N/C(=N\OC(=O)c1ccc(Cl)c(Cl)c1)c1ccccn1	?	-53%	?	9%	nt	nt
CSc1cccc(NC(=O)c2cnn(-c3ccc(F)cc3)c2-n2cccc2)c1	nt	?	?	7%	1%	-10%
CC(=O)c1ccc(OCC(O)Cn2nnc3ccccc32)cc1 (stereo unspecified)	17%	nt	17%	0%	-17%	-26%
Cc1c(CN2CCCC(C)C2)c(O)n(CCO)c(=O)c1C#N (stereo unspecified)	4%[46.1 µM]	1%	5%	0%	2%	i
CC1(C)N=C(SCC(=O)Nc2ccc(Cl)cc2)C(c2ccc(Cl)cc2)=N1	-24%	22µM*	-4%	-8%	nt	nt
COc1cc(OC)cc(C(=O)Nc2cc3c(cc2N2CCCC2)n(C)c(=O)c(=O)n3C)c1	nt	-13%	16%[46.1 µM]	?	-7%	-13%
CCCOc1ccc(/C=C/C(=O)Nc2ccc([N+](=O)[O-])cc2)cc1	1.8µM*	5.6µM*	?	-25%	-10%	-18%
Cc1ccc2cc(CN(C(=O)c3ccco3)c3ccccc3)c(=O)[nH]c2c1	0%	1%	2%	32µM*	-22%	nt
CCN1CCN(Cc2ccc(NC(=O)c3cc(NC(=O)c4cnnc5ccccc45)cc(OC)c3)cc2C(F)(F)F)CC1	nt	-19%	nt	4%	10µM*	?
COc1cccc(NC(=O)CSc2nnc(-c3ccco3)c(-c3ccco3)n2)c1	-11%	-8%	-9%	2.8µM*	1%	i
CN1CCC(Oc2ccccc2Sc2ccc(C(F)(F)F)cc2)CC1	?	-25%	12µM*	2%	nt	nt
O=C1C=C(NCCN2CCOCC2)C(=O)c2cnccc21	2.9µM*	nt	?	-26%	nt	nt
CCCCn1c(SCC(=O)OCC)nnc1-c1ccoc1C	17%	0%	0%	8%	-9%	-15%
COc1ccc(-c2csc(N)n2)cc1	?	41%	-21%	0%	?	14µM*
CCc1nn2c(=O)cc(COC(=O)c3ccc(NC(=O)COc4ccc(C)cc4)cc3)nc2s1	nt	8%	?	-8%	-12%	-15%
O=C(COC(=O)c1ccccc1[N+](=O)[O-])c1ccc(C2CCCCC2)cc1	?	11µM*	-30%	9%	-23%	-25%
CN(C(=O)CC(=O)Nc1ccc2nc3n(c(=O)c2c1)CCCCC3)c1ccccc1F	12%[46.1 µM]	-1%	-7%[46.1 µM]	1%	-8%	-8%
COc1ccc2[nH]cc(C(=O)CN(C)CCc3ccc(OC)c(OC)c3)c2c1	?	-16%	0%	13µM*	-5%	-20%
CC(=O)OC[C@H]1O[C@@H](ON=C(C)CCC(=O)OC[C@H]2O[C@H](C#Cc3ccccc3)C=C[C@H]2Oc2ccc(C)cc2)[C@H](OC(C)=O)[C@@H](OC(C)=O)[C@H]1OC(C)=O	9%[14.2 µM]	nt	nt	nt	nt	nt
O=C(O)c1ccc(NC(=S)NC(=O)c2cccc(COc3ccccc3)c2)cc1	nt	-9%	nt	25µM*	nt	nt
